According to PubChem BioAssay AID2673 (National Center for Advancing Translational Sciences (NCATS), 2010):
Results filed as inconclusive are left out. Active and inactive are the calls of the source. Calls come from the whole dose curve; as a rule, active = well fitted activation curve with a large enough effect; inconclusive = small, poorly fitted or top-dose-only effect; inactive = no such curve, though single readings can be large or run the other way.

experiment: qHTS Multiplex Assay to Identify Dual Action Probes in a Cell Model of Huntington: Cytoprotection confirmation (ATP); details: PC12 HttQ103 induced, ATP luminescence 40 h; series mostly up to 46.1 µM; cytoprotection, positive = protection: at the top concentration
Source text: NIH Chemical Genomics Center [NCGC]
NIH Molecular Libraries Probe Production centers Network [MLPCN]
Assay Submitter (PI): Wei Zheng
Huntington's disease is a neurodegenerative disorder caused by a trinucleotide repeat expansion in Exon 1 of the Huntingtin gene. The CAG trinucleotide encodes glutamine and polyglutamine expansions cause cell death in selective areas of the brain. Huntington polyglutamine repeats have the tendency to form aggregates which are observable in later stages of the disease. The exact nature of the aggregates, whether toxic, protective, or insignificant, is unclear.
A stable PC12 cell line containing a gene fusion of Exon 1 of the Huntingtin gene linked to GFP under the control of the inducible ecdysone promoter were used as the cell-based model of Huntington Disease for high throughput screening. Exon 1 of the Huntingtin gene contained an expansion of 103 polyglutamines (Q103) which, when expressed, caused cell death and distinct, bright GFP aggregates. The amount of cell death and the size and intensity of GFP aggregates increased over time and induction level. The cell death were quantified with a measurement of ATP content in the cells. A maximal 40-50% of cell death was observed when the Huntington gene was induced in this cell line.
We optimized this assay in a homogeneous 1536 well format. A quantitative high throughput screen (qHTS) was conducted on the PC12 cells which were induced to express the toxic fusion construct. Small molecules which prevented cell death were identified by using a luminescent ATP quantification method (Perkin Elmer's ATPlite).
PC12 cells stably containing a construct with an ecdysone inducible promoter expressing GFP fused to the exon 1 of HTTQ103 (Huntington protein which containing a 103 ployglutamine expansion) were used.
NCGC Assay Protocol Summary:
Sequence, Parameter, Description
1, Reagent, 5 uL 1500 cells/well 1536 TC treated White clear bottom plate
2, Compound, 23 nL Tebufenozide inducer (100 nM final) to all columns
3, Compound, 23 nL 40 uM to 0.5 nM Libraries
5, Reagent, 5 ul ATPLite cell death assay reagent
6, Detector, 4 sec integration with a Viewlux Luminescent
Media consisted of phenol red free DMEM + 5% equine serum (Hyclone # SH30072.03 ), 5% supplemented Bovine Calf Serum (Hyclone # SH30074.03 ), 1x pen/strep, no G418

Potency, active:
Cn1nnnc1Sc1ncnc2scc(-c3ccc(C#N)cc3)c12 10 µM, Cn1nnnc1Sc1ncnc2scc(-c3ccc(S(C)(=O)=O)cc3)c12 17.8 µM, Cn1nnnc1Sc1ncnc2scc(-c3ccc(F)cc3)c12 25.1 µM, Cc1cccc(-c2csc3ncnc(Sc4nnnn4C)c23)c1 31.6 µM, Cc1ccc(-c2csc3ncnc(Sc4nnnn4C)c23)cc1 35.5 µM, Cn1nnnc1Sc1ncnc2scc(-c3cccc(F)c3)c12 14.1 µM, Cn1nnnc1Sc1ncnc2scc(-c3ccc[nH]3)c12 12.6 µM, Cn1nnnc1Sc1ncnc2scc(-c3cccs3)c12 10 µM, Cn1nnnc1Sc1ncnc2scc(-c3ccccc3Cl)c12 31.6 µM, Cn1nnnc1Sc1ncnc2scc(-c3ccccc3)c12 25.1 µM

cytoprotection, positive = protection, inactive:
CC(=O)c1n[nH]nc1NC(=O)c1ccccc1 -12.5%, COc1cc(Cc2cnc(N)nc2N)cc(OC)c1OC 1.87%, O=Nc1c(-c2c(O)[nH]c3ccccc23)[nH]c2ccccc12 -39.2%, COc1ccc(NC(=O)c2sc(SC)nc2N)cc1 -9.58%, COc1ccc(-c2[nH]ncc2-c2ccc3c(c2)OCCO3)c(O)c1 -4.71%, CN(C)CCCSc1ccccc1NC(=O)/C=C\c1ccccc1 -24.2%, O=C(O)/C=C/C(O)c1ccc(Cl)cc1 (stereo not given) -13.1%, COc1ccc(C(=O)Cc2ccc(OC)c(OC)c2)cc1 -11.5%, CC(=O)Oc1cccc(C(=O)O)c1OC(C)=O -18.4%, CN(C)c1ccc(-c2n(C)c3ccccc3[n+]2C)cc1 -37.4%, CC(C(=O)O)c1ccc(CC2CCCC2=O)cc1 (stereo not given) -43.9%, Cn1nnnc1Sc1ncnc2scc(-c3cc4ccccc4o3)c12 -107%, O=[N+]([O-])c1ccc(O)c2ncccc12 -52.7%, CC(=O)Nc1ccc(S(=O)(=O)N2CCSC2c2ccccc2)cc1 (stereo not given) 9.67%, COc1cccc(C(=O)Nc2ccc(F)c(F)c2F)c1 -15.2%, COc1ccccc1-n1nnnc1S(=O)(=O)Cc1ccc(Cl)cc1 10.7%, O=C(NCc1ccco1)c1cc2ccc(O)cc2oc1=O -11.2%, COc1ccccc1-c1csc2ncnc(Sc3nnnn3C)c12 23.1%, Cn1nnnc1Sc1ncnc2scc(-c3cccc(Br)c3)c12 -108%, O=C(NCN1C(=O)C2C3C=CC(C3)C2C1=O)Nc1ccccn1 (stereo not given) -8.5%, COc1ccc(C(=O)C(CN2CCOCC2)c2ccccc2)cc1 (stereo not given) 142%, Cc1csc(N/N=C/c2ccc(O)c([N+](=O)[O-])c2)n1 -43.6%, O=c1oc2cc(O)ccc2s1 -5.12%, CCc1nc(SCC(=O)Nc2nc3c(s2)CCCC3)c2ccccc2n1 -1.68%, Cc1ccccc1-c1csc2ncnc(Sc3nnnn3C)c12 13%, O=C(Nc1cccnc1)Nc1ccccc1Cl -24.8%, COc1ccc2c(c1)-c1c(ssc1=S)C(C)(C)N2 4.29%, Cn1nnnc1Sc1ncnc2scc(-c3ccc4c(=O)ccoc4c3)c12 -107%, O=c1c2ccccc2nnn1CSc1ncnc2ccccc12 12%, Cc1cccc(/C=N/NC(=O)c2cc3c(s2)-c2ccccc2CC3)c1 -29.8%
